Sampled rows, rich in hits. Any-hit rate of the full collection: about 2.5%.
697 NFkB inh – lowers PMA/ionomycin-induced NF-kB signal in 697 B cells; 697 B-cell NF-kB luciferase reporter, 16 h; inhibition, % at 4 µM; AID 435022; 330,000 tested, 0.33% active; in the data active = inhibition above about 35%
ANO1 block – inhibitors of mouse TMEM16A calcium-activated chloride channel; normalized B-score (activity score, 25-100; higher = stronger inhibition) at 10 µM; HEK293 TMEM16A/YFP iodide influx fluorescence, ionomycin; 310,000 tested, 1.2% active; Q8BHY3;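 active = ratio plate-corrected score three or more library SD toward inhibition, starting fluorescence score within five deviations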;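 also: score derived from kinetic fluorescence span divided by baseline fluorescence per well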
Target sequence (Q8BHY3 whole entry, looked up): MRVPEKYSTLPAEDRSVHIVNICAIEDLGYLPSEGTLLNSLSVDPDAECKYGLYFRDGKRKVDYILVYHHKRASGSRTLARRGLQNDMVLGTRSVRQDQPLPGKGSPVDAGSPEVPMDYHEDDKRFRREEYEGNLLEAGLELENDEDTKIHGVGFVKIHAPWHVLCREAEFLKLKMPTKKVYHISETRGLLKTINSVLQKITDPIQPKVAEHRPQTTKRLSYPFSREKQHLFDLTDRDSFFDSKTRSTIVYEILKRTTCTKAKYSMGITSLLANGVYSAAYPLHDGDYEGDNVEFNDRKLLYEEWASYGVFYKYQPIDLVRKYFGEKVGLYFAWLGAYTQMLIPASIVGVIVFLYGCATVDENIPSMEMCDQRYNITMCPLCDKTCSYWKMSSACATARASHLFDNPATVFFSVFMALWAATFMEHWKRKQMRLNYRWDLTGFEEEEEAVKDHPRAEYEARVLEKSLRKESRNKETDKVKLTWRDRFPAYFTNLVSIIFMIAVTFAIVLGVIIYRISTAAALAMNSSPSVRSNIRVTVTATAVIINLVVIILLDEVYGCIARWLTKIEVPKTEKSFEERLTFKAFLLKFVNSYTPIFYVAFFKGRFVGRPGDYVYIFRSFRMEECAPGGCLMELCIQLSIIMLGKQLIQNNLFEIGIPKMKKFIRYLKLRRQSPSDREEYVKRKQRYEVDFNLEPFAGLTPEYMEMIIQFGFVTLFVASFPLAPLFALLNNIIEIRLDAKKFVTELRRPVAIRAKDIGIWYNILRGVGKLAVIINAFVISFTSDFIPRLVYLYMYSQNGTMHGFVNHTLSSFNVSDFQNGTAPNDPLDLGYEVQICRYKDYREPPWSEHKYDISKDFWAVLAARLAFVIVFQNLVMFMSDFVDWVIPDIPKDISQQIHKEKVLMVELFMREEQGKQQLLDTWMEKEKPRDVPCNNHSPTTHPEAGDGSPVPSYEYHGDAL
aSyn UTR inh – MLPCN primary screen, SNCA 5' untranslated region | alpha-synuclein 5'UTR reporter, inhibitor activity | inhibition, % (tested at 7.5 µM) | 300,000 tested, 0.82% active | AID 1813; in the data active = inhibition above about 60%;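 also: H4 neuroglioblastoma cells stably carrying SNCA 5'UTR luciferase fusion; 0% = DMSO wells and 100% = positive control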
Jurkat NFkB inh – inhibitors of the PMA/ionomycin-induced NF-kB reporter in Jurkat cells | PMA/ionomycin-induced NF-kB luciferase reporter, luminescence | inhibition, % at 4 µM | 330,000 tested, 0.53% active; in the data active = inhibition above about 50%
KLF5 inhibitor – suppresses KLF5 promoter-driven expression; DLD-1 KLF5 promoter-luciferase reporter, luminescence; inhibition, % at 5 µM; 290,000 tested, 0.23% active; AID 1700;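 active = inhibition above a per-plate limit of that plate's mean compound inhibition plus 3 SD, cut at about 60% in these data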;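 also: 0% = DMSO wells and 100% = LY294002 at 200 µM; higher means less KLF5 promoter-driven luciferase light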
TMEM16A act – activators or potentiators of mouse TMEM16A chloride channel. HEK293 TMEM16A/YFP-H148Q/I152L, iodide quench fluorescence; hits give low values. B-score at 10 µM. 340,000 tested, 0.3% active. AID 623877;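 active = fluorescence-ratio B-score plate-corrected deviation score at least 3 library SD below zero, with starting fluorescence score within 5 deviations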;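 also: channel opened by trigger with iodide after compound preincubation; score built on the fluorescence ratio of max minus min over baseline; more negative score means more quench and so TMEM16A activation or potentiation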
Jurkat NFkB conf – lowers PMA/ionomycin-induced NF-kB signal in Jurkat cells. shares compounds with Jurkat NFkB inh. Jurkat NF-kB luciferase, 16 h. inhibition, % at 4 µM. 2,700 tested, 27% active. AID 435020;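 active = inhibition reaching about 45% at 4 µM in either replicate, limit read from the data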;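 also: plate controls were PMA/ionomycin stimulated DMSO wells for no effect and unstimulated DMSO wells for full effect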
Active calls of the source: *; i = inactive; . = not tested or not shown.

SMILES	697 NFkB inh	ANO1 block	aSyn UTR inh	Jurkat NFkB inh	KLF5 inhibitor	TMEM16A act	Jurkat NFkB conf
Cc1cnc(C(=O)Nc2ccc(N3CCN(C(=O)OC(C)(C)C)CC3)cc2)cn1	-70	i	-89	64*	-3	.	33
CCC(=O)Nc1nc(-c2ccc3c(c2)OCCO3)cs1	-173	i	-136	-117	-209	i	.
Cc1ccc(C(=O)NNc2ncnc3c2cnn3C)cc1	-6	i	-16	5	-27	i	.
NC(N)=N/N=C/c1ccc(OCc2ccccc2Cl)cc1	-37	i	-54	63*	18	i	-15
O=C(NCc1ccccc1)c1c(Cl)nc(Cl)c(Cl)c1Cl	6	i	99*	51*	-14	i	13
COc1cccc(-c2cc(C(F)(F)F)n3nc(N)nc3n2)c1	6	i	26	-3	-5	i	.
NS(=O)(=O)c1cccc(NC(=O)C(Cc2ccccc2)NC(=O)c2ccccc2)c1 (configuration not stated)	14	i	3	6	-2	i	.
C[C@H](CO)N1C[C@H](C)[C@@H](CN(C)C(=O)Nc2ccc(C(F)(F)F)cc2)Oc2ccc(NC(=O)Nc3ccc4c(c3)OCO4)cc2C1=O	13	.	.	1	.	.	.
CCN1/C(=C\C(=S)Nc2ccccc2)Sc2ccccc21	-15	i	-144	-15	-27	i	.
CCOc1cccc(-c2nnc3n2N=C(c2cc(OC)ccc2OC)CS3)c1	-64	i	63*	53*	38	i	48*
O=C1C2C(C(=O)N1/N=C/c1cc([N+](=O)[O-])c(O)cc1O)C1C=CC2C12CC2 (configuration not stated)	6	i	-21	15	-26	i	.
CCOC(=O)c1c(NC(=O)COC(=O)Cn2cnc3c2c(=O)n(C)c(=O)n3C)sc(C)c1CC	9	i	-14	-6	.	i	.
COC(=O)c1sc(N2CCN(c3ccc(Cl)cc3)CC2)nc1N	-21	i	-28	61*	-13	i	7
COC(=O)c1ccc(C(=O)NC2CCCc3c2cnn3-c2cc(F)cc(F)c2)nc1 (configuration not stated)	-71	i	-9	52*	53	i	32
COc1ccc(N(S(=O)(=O)c2ccccc2)S(=O)(=O)c2ccccc2)c(N)c1	-1	i	-3	51*	.	i	4
CCc1ccc(N2C(=O)C(Cl)=C(Nc3ccc(C(=O)N4CCCC4)cc3)C2=O)cc1	-117	.	.	83*	.	i	88*
COc1cccc(N2CCN(C(=O)c3cn(Cc4ccccc4)nc3-c3cccnc3)CC2)c1	-45	.	.	61*	.	i	40
N#Cc1ccccc1Sc1ccccc1C(=O)Nc1ccc2ccccc2c1	17	i	18	5	-29	i	.
Clc1ccc(-c2csc(Nc3ccccc3)[n+]2Cc2ccco2)c(Cl)c1	.	.	-269	.	-40	i	.
CCOc1ccc(Br)cc1S(=O)(=O)NC1CCCC1	-1	.	.	3	.	i	.
O=C(CSc1nnc(NC(=O)c2ccco2)s1)Nc1ccc(F)cc1F	7	i	-4	-6	-47	i	.
Cc1cc(-c2ccc(N3CCOCC3)cc2)nc2ccccc12	-81	i	-307	-116	-46	i	.
CN(CC(=O)NC(=O)NCc1ccccc1)CC(=O)Nc1ccc(Cl)c(Cl)c1	17	.	.	2	.	i	.
Cc1ccc(/C=N/NC(=O)C2COc3ccccc3O2)s1 (configuration not stated)	8	i	-20	59*	.	i	48*
C1N2CN3CN1CN(C2)C3	0	i	.	14	.	i	.
SMILES	697 NFkB inh	ANO1 block	aSyn UTR inh	Jurkat NFkB inh	KLF5 inhibitor	TMEM16A act	Jurkat NFkB conf
O=C(Nc1ccc(N2CCN(C(=O)c3cccs3)CC2)cc1)c1ccc([N+](=O)[O-])o1	-32	i	106*	52*	47	i	22
O=C(c1cc2c(ccc3ccccc32)o1)N1CCCCC1	-200	i	-17	-156	-150	i	-120
CCC1CCC/C1=N\NC(=O)c1ccoc1C (configuration not stated)	13	i	.	-21	-102	i	.
CC(C)N1CCOC1c1ccccc1 (configuration not stated)	.	.	.	.	.	i	.
C=CCSc1nc2ccccc2n1C(=O)/C=C/c1cc(OC)c(OC)c(OC)c1	-64	i	-172	64*	5	i	40
Cc1ccnc(NC(=O)CNC(=O)c2sc3ccccc3c2Cl)c1	-71	i	-216	-114	.	i	.
CN1CCSc2ccc(C(=O)Nc3cccc(F)c3)cc21	-1	i	-134	-153	-154	i	-15
Cc1ccc(C(=O)Nc2ccc3c(c2)nc2n3CCSC2)cc1	-111	i	-67	-171	-140	i	-71
CCN1CCN(Cc2ccc(NC(=O)c3ccc(C)c(NC(=O)c4cccc(-c5cn[nH]c(=O)c5)c4)c3)cc2C(F)(F)F)CC1	-24	i	-8	-20	-9	i	.
COc1ccc(N=C2S/C(=C\c3ccc(N4CCOCC4)o3)C(=O)N2CCc2c[nH]c3ccccc23)cc1	-38	i	-113	100*	-7	i	39
COC(=O)C(C)SC1=N/C(=C/c2ccc(-n3cncn3)cc2)C(=O)N1 (configuration not stated)	15	i	25	2	-4	i	.
COc1ccc(S(=O)(=O)N(C)C)cc1NC(=O)CSC(C)C(=O)Nc1cc(C)on1 (configuration not stated)	24	.	.	9	.	i	.
Cc1ccc(CNC(=O)c2ccc(N3CCC4(CC3)CC(c3cccc(Br)c3)=NO4)c(NC(=O)c3ccc(Cl)c([N+](=O)[O-])c3)c2)cc1	9	.	.	-5	.	i	.
COc1ccc(OC)c(NC(=O)Nc2ccc(Cl)cc2)c1	-15	i	-25	-17	-32	i	.
O=C(Nc1ccccc1)c1nc2ccccc2s1	-131	i	-32	-205	-76	i	-96
O=C(O)c1ccc(NC(=S)Nc2ccc(S(=O)(=O)Nc3ccccn3)cc2)cc1	.	.	.	.	.	i	.
CCOc1cc(CNCCc2ccc(S(N)(=O)=O)cc2)ccc1OCc1ccc(Cl)cc1	-12	i	98*	54*	25	i	9
Cc1cccc2sc(NC(=O)CN(C)S(=O)(=O)c3cccs3)nc12	3	i	8	4	-13	i	.
Cc1ccc(-c2onc3ccc(C(=O)O)cc23)cc1	-56	i	-200	52*	49	i	-1
CCN(CC)CCCNc1ccc(-c2nnc(-c3ccc(OCC(C)C)cc3)o2)cn1	-45	i	121*	60*	-23	-5.6*	26

Source: PubChem (several laboratories)
